This is a sample that favours compounds with a hit; in the whole collection about 1.7% have one here.
TLR4-MyD88 BLA – inhibitors of human TLR4-MyD88 binding | O00206+Q99836 | HeLa CL3-4 TLR4/MyD88 BLA complementation, FRET ratio | inhibition, % at 8.4 µM | 200,000 tested, 0.18% active | AID 861; in the data active means inhibition above about 25%;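 further: 0% = vehicle and 100% = reference inhibitor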
Target sequence (O00206 whole entry, looked up): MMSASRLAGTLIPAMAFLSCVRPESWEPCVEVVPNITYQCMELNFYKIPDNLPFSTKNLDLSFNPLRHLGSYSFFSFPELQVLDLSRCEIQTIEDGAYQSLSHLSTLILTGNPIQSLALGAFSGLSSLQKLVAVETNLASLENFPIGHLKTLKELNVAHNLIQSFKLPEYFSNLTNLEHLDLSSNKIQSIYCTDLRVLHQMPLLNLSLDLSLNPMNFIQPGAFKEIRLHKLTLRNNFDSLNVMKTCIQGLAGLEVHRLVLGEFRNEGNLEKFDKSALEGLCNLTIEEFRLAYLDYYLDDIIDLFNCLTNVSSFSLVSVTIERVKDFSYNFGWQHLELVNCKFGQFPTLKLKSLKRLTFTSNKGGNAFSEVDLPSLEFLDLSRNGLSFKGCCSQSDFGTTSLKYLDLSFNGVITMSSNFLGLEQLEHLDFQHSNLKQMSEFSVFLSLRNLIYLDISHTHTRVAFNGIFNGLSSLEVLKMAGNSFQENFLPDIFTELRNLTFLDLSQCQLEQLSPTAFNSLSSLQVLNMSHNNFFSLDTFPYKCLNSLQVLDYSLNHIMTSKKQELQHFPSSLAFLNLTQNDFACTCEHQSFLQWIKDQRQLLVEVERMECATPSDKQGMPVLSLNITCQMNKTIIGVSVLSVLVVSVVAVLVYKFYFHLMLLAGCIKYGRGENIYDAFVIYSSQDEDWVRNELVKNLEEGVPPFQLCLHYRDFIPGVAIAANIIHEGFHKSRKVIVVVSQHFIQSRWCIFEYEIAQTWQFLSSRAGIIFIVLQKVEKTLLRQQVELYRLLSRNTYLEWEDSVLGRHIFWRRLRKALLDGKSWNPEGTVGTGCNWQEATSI
Target sequence (Q99836 whole entry, looked up): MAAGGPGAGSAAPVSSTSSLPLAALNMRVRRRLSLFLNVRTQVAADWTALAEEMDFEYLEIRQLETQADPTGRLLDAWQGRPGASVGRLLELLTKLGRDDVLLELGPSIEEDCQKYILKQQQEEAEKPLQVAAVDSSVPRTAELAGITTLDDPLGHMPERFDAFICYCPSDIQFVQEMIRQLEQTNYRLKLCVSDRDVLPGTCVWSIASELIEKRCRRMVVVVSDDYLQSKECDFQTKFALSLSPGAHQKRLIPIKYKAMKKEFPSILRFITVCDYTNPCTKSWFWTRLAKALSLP
NOD2-RIPK2 inh – inhibitors of human NOD2-RIPK2 interaction; O43353; CHO BLA complementation NOD2-RIPK2, CCF4 ratio; inhibition, % at 4.98 µM; 360,000 tested, 0.38% active; in the data active means inhibition above about 21%;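 further: 0% = vehicle only and 100% = reference blocker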
ABCB6 inh 2 – inhibitors of human ABC transporter ABCB6; Q9NP58; K562-ABCB6 porphyrin accumulation, flow cytometry, 1 h; hits give low values; fluorescence ratio to DMSO, % at 10 µM; 360,000 tested, 0.19% active;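 active means fluorescence ratio to DMSO below 75%, the collection mean minus 3 SD; inconclusive means too few cells collected in the well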;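 further: signal is porphyrin accumulated inside mitochondria; 100% equals median channel fluorescence of DMSO control wells; lower ratio means ABCB6 inhibition with less porphyrin fluorescence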
TLR9-MyD88 block – TLR9-MyD88 interaction inhibition | Q9NR96+Q99836 | CHO BLA complementation TLR9-MyD88, CCF4 FRET ratio | inhibition, % at 4.98 µM | 340,000 tested, 0.21% active;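 active means inhibition above the mean over all tested compounds plus 3 SD, cut at about 21% in these data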;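 further: 0% = DMSO only wells and 100% = clavulanate BLA inhibitor control wells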
Myeloid diff MLP – myeloid differentiation induction; ER-HoxA9 myeloid progenitors, lysozyme-GFP differentiation, flow cytometry; calls only at 10 µM; 360,000 tested, 1% active; AID 624256;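 active means normalized GFP-positive differentiation at or above the plate's own cutoff, the solvent-only control mean plus 3 SD; inconclusive means no clear call, values can overlap the other calls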;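 further: cells exposed to compound for four days before flow analysis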
* hit, by the source's call.

For COc1cc(OC)c2c(-c3cccc(-c4ccc(CO)cc4)c3)cc(=O)oc2c1 the results were NOD2-RIPK2 inh 23*, ABCB6 inh 2 97, TLR9-MyD88 block 5 and Myeloid diff MLP inconclusive.
`Cc1cc(C)n2nc(SCCOc3ccc(F)cc3)nc2n1` gave TLR4-MyD88 BLA -13, NOD2-RIPK2 inh -1, ABCB6 inh 2 155, TLR9-MyD88 block -2 and Myeloid diff MLP active.
Screening CCOC(=O)N1CCN(Cc2nc3cc([N+](=O)[O-])ccc3n2C)CC1 returned NOD2-RIPK2 inh -10, ABCB6 inh 2 93, TLR9-MyD88 block -8 and Myeloid diff MLP inactive.
Screening O=C(c1ccccc1-n1cccc1)N1N=C(C(F)F)CC1(O)C(F)F (centres undefined) returned TLR4-MyD88 BLA 3, NOD2-RIPK2 inh 2, ABCB6 inh 2 101, TLR9-MyD88 block 1 and Myeloid diff MLP inactive.
Screening CS(=O)(=O)N1N=C(c2ccccc2)CC1c1ccc2c(c1)OCO2 (centres undefined) returned TLR4-MyD88 BLA -1, NOD2-RIPK2 inh -8, ABCB6 inh 2 590, TLR9-MyD88 block 5 and Myeloid diff MLP active.
`O=C(c1ccoc1)N1CCC2(CC1)Oc1ccc(F)cc1C(=O)C21CC(c2ccc(Cl)cc2)=NO1` (centres undefined) gave NOD2-RIPK2 inh -2, ABCB6 inh 2 99, TLR9-MyD88 block 2 and Myeloid diff MLP active.
CC1=C(C(=O)N(C(C)C)C(C)C)CC(CC(=O)NCCCCc2ccccc2)C(=O)N1Cc1ccc(C(C)(C)C)cc1 (centres undefined) was read as NOD2-RIPK2 inh -12, ABCB6 inh 2 88 and Myeloid diff MLP active.
For COc1cccc(C(=O)Nc2ccc(N(C)C)cc2)c1OC the results were TLR4-MyD88 BLA -6, NOD2-RIPK2 inh 0, ABCB6 inh 2 138, TLR9-MyD88 block -1 and Myeloid diff MLP active.
Screening CCCCn1cnc2c(cnn2-c2ccc(F)cc2)c1=O returned TLR4-MyD88 BLA 12, NOD2-RIPK2 inh 4, ABCB6 inh 2 99, TLR9-MyD88 block 1 and Myeloid diff MLP inactive.
Screening CCOC(=O)/C=C1\CC(C(=O)OCC)Oc2ccccc21 (centres undefined) returned NOD2-RIPK2 inh 1, ABCB6 inh 2 98, TLR9-MyD88 block -4 and Myeloid diff MLP inactive.
For C=CCOC(=O)C1=C[C@H](c2csc3ccccc23)C[C@H](OCCCCO)O1 the results were NOD2-RIPK2 inh 9, ABCB6 inh 2 97, TLR9-MyD88 block 4 and Myeloid diff MLP inactive.
Cc1cc(-c2cc(-c3ccccc3)on2)nc(NCC2CC2)n1 was read as NOD2-RIPK2 inh 1, ABCB6 inh 2 97, TLR9-MyD88 block 7 and Myeloid diff MLP inactive.
CCCCCC/C=N/Nc1nnc(Cc2ccc(OC)c(OC)c2)c(=O)[nH]1 was read as NOD2-RIPK2 inh -6, ABCB6 inh 2 101, TLR9-MyD88 block -8 and Myeloid diff MLP active.
COc1cccc(-c2nc(CS(=O)(=O)CC(=O)NCCCN3CCN(C)CC3)c(C)o2)c1 was read as NOD2-RIPK2 inh 3, ABCB6 inh 2 103, TLR9-MyD88 block -1 and Myeloid diff MLP inactive.
Cc1cc(OCC(=O)NCC(c2ccc(F)cc2)N2CCOCC2)ccc1Cl (centres undefined) was read as NOD2-RIPK2 inh 4, ABCB6 inh 2 97, TLR9-MyD88 block -6 and Myeloid diff MLP inactive.
`O=C(NC1CCCCC1)c1ccc([N+](=O)[O-])o1` gave NOD2-RIPK2 inh 1, ABCB6 inh 2 99, TLR9-MyD88 block 6 and Myeloid diff MLP active.
For O=C(NCCc1ccccc1)C(c1cccs1)N(C(=O)CCl)c1ccc(Cl)cc1 (centres undefined) the results were TLR4-MyD88 BLA 18, NOD2-RIPK2 inh 15, ABCB6 inh 2 33*, TLR9-MyD88 block 6 and Myeloid diff MLP inconclusive.
For Cc1ccc(C(=O)NNC(=O)c2csc(N3CCOCC3)n2)s1 the results were NOD2-RIPK2 inh -14, ABCB6 inh 2 101, TLR9-MyD88 block 0 and Myeloid diff MLP inactive.
`Cc1ccc(OCc2ccccc2C)c([N+](=O)[O-])n1` gave NOD2-RIPK2 inh -7, ABCB6 inh 2 101, TLR9-MyD88 block -6 and Myeloid diff MLP active.
Screening CCn1c(SCC(=O)NC2=NCCS2)nnc1C(C)NC(=O)c1ccccc1Br (centres undefined) returned NOD2-RIPK2 inh -13, ABCB6 inh 2 96, TLR9-MyD88 block 1 and Myeloid diff MLP inactive.
`CCO[C@@H]1OC(C(=O)NCc2ccccc2)=C[C@H](C2CCCCC2)[C@H]1CCCO` gave TLR4-MyD88 BLA -8, NOD2-RIPK2 inh 16, ABCB6 inh 2 101, TLR9-MyD88 block 12 and Myeloid diff MLP active.
CCc1ccc(OCc2cccc(C(=O)N/N=C\c3cnn(C)c3C)c2)cc1 was read as NOD2-RIPK2 inh -7, ABCB6 inh 2 109, TLR9-MyD88 block 3 and Myeloid diff MLP active.
CCOc1cccc(/C=N/Nc2ccc(S(=O)(=O)N(CC)CC)cn2)c1O was read as TLR4-MyD88 BLA 3, NOD2-RIPK2 inh -6, ABCB6 inh 2 90, TLR9-MyD88 block -7 and Myeloid diff MLP inconclusive.
For COc1cccc(C(=O)NN2c3ccccc3CCc3ccccc32)c1 the results were TLR4-MyD88 BLA 4, NOD2-RIPK2 inh -7, ABCB6 inh 2 99, TLR9-MyD88 block -2 and Myeloid diff MLP active.
`Cc1ccc(S(=O)(=O)CCSc2nc(C)cc(C(F)(F)F)c2C#N)cc1` gave TLR4-MyD88 BLA 13, NOD2-RIPK2 inh -3, ABCB6 inh 2 296, TLR9-MyD88 block 0 and Myeloid diff MLP active.
`COC(=O)c1ccc(NC(=O)C(=O)N2CCN(C(=S)Nc3ccc(OC)cc3)CC2)cc1` gave TLR4-MyD88 BLA 7, NOD2-RIPK2 inh -7, ABCB6 inh 2 98, TLR9-MyD88 block 0 and Myeloid diff MLP inactive.
`Cc1ccc(SC2=C(N(C)C)C(=O)c3ccccc3C2=O)cc1` gave NOD2-RIPK2 inh -14, ABCB6 inh 2 107 and TLR9-MyD88 block -3.
`COc1ccc(OC)c(CNc2ccc3c(c2)CCC3)c1` gave NOD2-RIPK2 inh -3, ABCB6 inh 2 139, TLR9-MyD88 block -8 and Myeloid diff MLP active.
CCOC(=O)CNC(=O)N1CCCC(C(=O)c2ccc3c(c2)OCO3)C1 (centres undefined) was read as TLR4-MyD88 BLA 10, NOD2-RIPK2 inh -8, ABCB6 inh 2 106, TLR9-MyD88 block -1 and Myeloid diff MLP active.

Bioassay records deposited in PubChem by several laboratories.
